Experimental data as given in PubChem BioAssay (EPA / NIEHS).
Inconclusive results are not listed. Activity calls are given as the source filed them. How the source made its calls: active means hit-call score of the fitted dose curve at least 0.9, where 1 is the maximum; inconclusive means response in the unintended direction; inactive means score below 0.9.

biological target: Luciferin 4-monooxygenase (Photinus pyralis) (UniProt P08659); assay: CCTE_Simmons_QuantiLum_inhib_2: CCTE's Firefly Luciferase Inhibition Assay, Simmons Lab (AID 2283767);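 on AC50: potency for inhibitors that lower luciferase luminescence relative to DMSO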
Sequence (P08659 whole entry, looked up): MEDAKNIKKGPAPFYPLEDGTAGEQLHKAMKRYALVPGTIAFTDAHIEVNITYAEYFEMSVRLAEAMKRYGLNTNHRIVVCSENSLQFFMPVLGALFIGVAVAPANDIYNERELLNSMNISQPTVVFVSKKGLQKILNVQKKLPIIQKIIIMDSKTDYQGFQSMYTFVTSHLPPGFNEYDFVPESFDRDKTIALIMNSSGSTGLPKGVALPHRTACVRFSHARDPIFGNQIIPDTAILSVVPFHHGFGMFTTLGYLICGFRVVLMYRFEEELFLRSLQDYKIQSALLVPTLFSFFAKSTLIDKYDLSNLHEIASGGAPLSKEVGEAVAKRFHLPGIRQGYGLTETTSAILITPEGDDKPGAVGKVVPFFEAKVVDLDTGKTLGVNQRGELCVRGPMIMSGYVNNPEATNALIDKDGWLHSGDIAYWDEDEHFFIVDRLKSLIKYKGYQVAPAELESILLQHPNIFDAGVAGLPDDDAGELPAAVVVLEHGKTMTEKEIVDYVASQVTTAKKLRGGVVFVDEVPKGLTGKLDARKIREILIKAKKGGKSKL
Protocol: CCTE_Simmons_QuantiLum_inhib_2 is a biochemical, single-readout assay that uses purified luciferase enzyme in a cell-free assay.Measurements were taken 0.5 hour after chemical dosing in a 384-well plate.CCTE_Simmons_QuantiLum_inhib_2 is the assay component measured from the CCTE_Simmons_QuantiLum_inhib_2 assay. It is designed to make measurements of enzyme activity, a form of enzyme reporter, as detected with bioluminescence signals by Luciferase-coupled Quantilum levels technology. This is a secondary assay to CCTE_Simmons_AUR_TPO to evaluate nonspecific enzyme inhibition.Data from the assay component CCTE_Simmons_QuantiLum_inhib_2 was analyzed at the endpoint, CCTE_Simmons_QuantiLum_inhib_2, in the positive analysis fitting direction relative to DMSO as the negative control and baseline of activity. Using a type of enzyme reporter, measures of enzyme activity for loss-of-signal activity can be used to understand inhibition of firefly luciferase. This is an assay endpoint to indicate nonspecific protein inhibition for comparison to aeid 1508 for thyroperoxidase inhibition. To generalize the intended target to other relatable targets, this assay endpoint is annotated to the oxidoreductase intended target family, where the subfamily is monooxygenase.
Quanti-Lum recombinant luciferase (Promega; Madison, Wisconsin) was diluted to 76.9 ng/ml with 200mM potassium phosphate buffer supplemented with 1 mg/ml bovine serum albumin and 65ul (5ng recombinant luciferase) per well was dispensed into opaque, white 384-well plates (Greiner, BioExpress) using an automated liquid handler (BioTek MicroFlo) with a plastic 5 ul tubing cassette. Test compounds were administered using the HDRT as described earlier to achieve a 0.5% final DMSO concentration. Microplates were incubated at 37C in the dark for 30min to mimic the AUR-TPO assay conditions. Luciferase detection reagent (25 ul per well; 9.2 mM dithiothreitol, 75uM Coenzyme A, 147uM dATP, 150uM D-luciferin, 8.9 mM Tricine, 297uM (MgCO3)4.Mg(OH)2.5H20, 742uM MgSO4, 27.8uM EDTA, pH 7.8, final assay concentrations) was then added using a BMG Clariostar plate reader equipped with syringe injectors (BMG LabTech; GmbH). Plates were read using a kinetic luminescence protocol (top read) whereby each well was individually injected with luciferase detection reagent immediately prior to measurement. Three biological replicates of technical singles were run for every chemical concentration tested. A titrated range of LUCINH2 served as a positive control on each plate of the luciferase inhibition screening assay. Test chemicals were administered as a titrated series of 8 concentrations from 5 nM up to 87.5 uM [final] for 30 minutes prior to single endpoint detection. Dimethylsulfoxide [DMSO] was used as the vehicle control. Luciferase Inhibitor I [2-(5-(2-Methoxyphenyl)-1,2,4-oxadiazol-3-yl)pyridine] was used as the positive control and was administered as a titrated series of 8 concentrations from 1 nM up to 100 uM [final].

`O=C=Nc1ccccc1` was tested. Which outcome did it give?
The outcome was “inactive”.

Which AC50 does the source give for `CCCCCCCCCCCCCCCC[N+](C)(C)C` here?
Its AC50 is 92.4 µM (active).

For `COc1cc(OC)nc(Oc2cccc(Oc3nc(OC)cc(OC)n3)c2C(=O)O)n1`, which outcome is on record?
Its outcome is “inactive”.

For `C=CC(=O)OCC(CC)CCCC` (stereo not given), which outcome is on record?
The outcome was “inactive”.

For `CC(C)c1ccc(O)cc1`, which outcome is on record?
Its outcome is “inactive”.

With `Nc1cc(Cl)cc(Cl)c1` as the compound, how does the outcome read?
Its outcome is “inactive”.

With `O=C(O)CCl` as the compound, how does the outcome read?
Its outcome is “inactive”.

Which outcome does the source give for `CC(C)(c1cc(Cl)c(O)c(Cl)c1)c1cc(Cl)c(O)c(Cl)c1` here?
The outcome was “inactive”.

With `S=c1[nH]c2ccccc2[nH]1` as the compound, how does the AC50 read?
The AC50 was 2.02 µM (active).

`c1ccc(P(c2ccccc2)c2ccccc2)cc1` was tested. Which outcome did it give?
The outcome was “inactive”.

How did the AC50 turn out when `[CH3][Hg][Cl]` was run?
The AC50 was 4.22 µM (active).

Which outcome does the source give for `COc1ccn(C)c(=O)c1C#N` here?
The outcome was “inactive”.

`Nc1ccccc1` was tested. Which outcome did it give?
The outcome was “inactive”.

Which outcome does the source give for `CC1CCCC1.[C-]#[O+].[C-]#[O+].[C-]#[O+].[Mn]` here?
The outcome was “inactive”.

With `Nc1ccc(Cl)c(Cl)c1` as the compound, how does the outcome read?
Its outcome is “inactive”.

How did the outcome turn out when `CCOC(=O)NC(=S)Nc1ccccc1NC(=S)NC(=O)OCC` was run?
Its outcome is “inactive”.

Which AC50 does the source give for `Cc1ccc2cc3c(ccc4ccccc43)c3c2c1CC3` here?
The AC50 was 0.263 µM (active).

With `CC(C)(O)C#N` as the compound, how does the outcome read?
Its outcome is “inactive”.

For `O=C(CCl)c1ccccc1`, which outcome is on record?
Its outcome is “inactive”.

How did the outcome turn out when `c1ccc2cc3c(cc2c1)-c1cccc2cccc-3c12` was run?
Its outcome is “inactive”.
